The list is not random: actives were taken first. Their share in the collection is about 1.5%.
TLR4-MyD88 BLA = inhibitors of human TLR4-MyD88 binding. O00206+Q99836. HeLa CL3-4 TLR4/MyD88 BLA complementation, FRET ratio. inhibition, % at 8.4 µM. 200,000 tested, 0.18% active. AID 861; in the data active means inhibition above about 25%;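 further: 0% = vehicle and 100% = reference inhibitor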
B2AR ag = agonists of human beta-2 adrenergic receptor inducing internalization. P07550. Am2.2-beta2AR cells, FAP receptor internalization, flow cytometry. response, % (test concentration not listed). 340,000 tested, 0.43% active. AID 504454;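 active means response above a set limit, near 3 SD of response in nonfluorescent compounds, cut at about 42% in these data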
NOD2-RIPK2 inh = inhibitors of human NOD2-RIPK2 interaction. O43353. 360,000 tested, 0.38% active. inhibition, % at 4.98 µM. CHO BLA complementation NOD2-RIPK2, CCF4 ratio; in the data active means inhibition above about 21%;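 further: 0% = vehicle only and 100% = reference blocker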
ABHD5-PLIN5 inh = blocks binding of human ABHD5 to perilipin-5; Q00G26+Q8WTS1; Split G. princeps luciferase complementation, luminescence, 4 h; inhibition, % at 4 µM; 360,000 tested, 0.78% active;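 active means inhibition above the mean inhibition across every tested compound plus 3 SD, cut at about 22% in these data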;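 further: 0% = DMSO only wells and the 100% control is not disclosed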
Target sequence (Q00G26 whole entry, looked up): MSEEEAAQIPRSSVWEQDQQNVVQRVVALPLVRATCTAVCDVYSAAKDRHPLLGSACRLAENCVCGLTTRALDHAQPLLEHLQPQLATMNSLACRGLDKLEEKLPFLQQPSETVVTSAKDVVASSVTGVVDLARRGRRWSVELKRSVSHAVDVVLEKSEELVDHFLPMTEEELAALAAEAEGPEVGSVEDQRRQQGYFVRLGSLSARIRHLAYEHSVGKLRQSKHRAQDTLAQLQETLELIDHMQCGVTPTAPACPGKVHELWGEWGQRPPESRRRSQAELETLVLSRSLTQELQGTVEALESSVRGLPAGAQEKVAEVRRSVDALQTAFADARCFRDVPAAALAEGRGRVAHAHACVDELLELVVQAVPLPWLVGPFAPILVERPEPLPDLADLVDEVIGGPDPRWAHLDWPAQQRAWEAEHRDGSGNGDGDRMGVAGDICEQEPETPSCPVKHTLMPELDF
Target sequence (Q8WTS1 whole entry, looked up): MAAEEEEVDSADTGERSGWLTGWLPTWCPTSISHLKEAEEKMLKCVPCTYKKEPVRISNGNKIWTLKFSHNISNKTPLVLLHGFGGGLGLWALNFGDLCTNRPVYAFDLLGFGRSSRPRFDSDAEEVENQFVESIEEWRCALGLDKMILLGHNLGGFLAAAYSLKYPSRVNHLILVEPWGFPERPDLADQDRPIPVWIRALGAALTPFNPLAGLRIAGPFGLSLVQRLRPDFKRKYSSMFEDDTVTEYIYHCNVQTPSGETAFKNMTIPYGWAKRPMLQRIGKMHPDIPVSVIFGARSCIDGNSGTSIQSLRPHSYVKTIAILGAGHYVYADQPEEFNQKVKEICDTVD
TLR9-MyD88 block = TLR9-MyD88 interaction inhibition | Q9NR96+Q99836 | CHO BLA complementation TLR9-MyD88, CCF4 FRET ratio | inhibition, % at 4.98 µM | 340,000 tested, 0.21% active | AID 504734;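 active means inhibition above the mean over all tested compounds plus 3 SD, cut at about 21% in these data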;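 further: 0% = DMSO only wells and 100% = clavulanate BLA inhibitor control wells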
NTR1 agonist = activates human neurotensin receptor 1 | NTR1-U2OS beta-arrestin-GFP spot imaging, agonist mode | activation, % at 20 µM | 330,000 tested, 0.17% active;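 active means activation at or above 40% of the spot to cytoplasm intensity ratio, with at least 20 cells analyzed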;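 further: 0% = DMSO without peptide and 100% = 100 nM NTR1 peptide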
An asterisk follows results filed as active; nt = no result shown; ! = not confirmed by another sample.

SMILES | TLR4-MyD88 BLA | B2AR ag | NOD2-RIPK2 inh | ABHD5-PLIN5 inh | TLR9-MyD88 block | NTR1 agonist
CCN(CC)C(=O)[C@H]1C[C@H](CC(=O)NCc2ccc(OC)c(OC)c2)C(=O)N2CCc3c([nH]c4cc(-c5ccco5)ccc34)[C@]12C | nt | -1.1 | -1.8 | 22.7* | -2.8 | 6.1
Cc1cccc(C)c1NC(=O)CSc1nnc(-c2ccco2)c(-c2ccco2)n1 | 21.1 | -11.7 | -2.6 | 22.6* | -1.8 | -1.1
O=C(c1ccccc1)C1CC=CCC1C(=O)c1ccccc1 (centres undefined) | nt | 43.8* | -7.8 | -1.2 | 3.3 | nt
CCOC(=O)C1=C(C)c2ccccc2N(C(=O)OC)C1(C)C(=O)OCC (centres undefined) | nt | -6.1 | 3.8 | 30.4* | 11.2 | 1.3
Cc1nc([N+](=O)[O-])c(Br)n1CC(=O)c1ccccc1 | 1.1 | 13.2 | 2.1 | 14.1 | -4.6 | 2.5
CC(C)(C)OC(=O)N1CCCC1C(=O)NCCc1ccccc1 (centres undefined) | 9.2 | 54.6* | -1.5 | -1.9 | -2.5 | -0.6
O=C1NC[C@@H](CCCCN2C[C@H](Cc3ccc(O)cc3)N(CCc3ccccc3)C(=O)C2=O)N(CCC2CCCCC2)C1=O | nt | nt | 7.1 | 8.5 | nt | nt
CC(/C=C/c1ccco1)=N/NC(=O)c1ccccc1Cl | 10.6 | 10.9 | 3.9 | 22.1* | 2.6 | -1.2
N=C1/C(=C\c2ccc(-c3cccc(Cl)c3)o2)C(=O)N=C2SC=C(c3ccccc3)N12 | 3.2 | 57.5* | 2.5 | -9.9 | -4.2 | -1.0
O=C(/C=C/c1cccc([N+](=O)[O-])c1)n1cnc2ccccc21 | -3.1 | 15.1 | 0.3 | 23.1* | nt | 16.2
CNC(=O)C1Cc2c(-c3ccc(Cl)cc3)ccnc2O1 (centres undefined) | nt | nt | -4.5 | -0.7 | nt | nt
CCOC(=O)[C@]12CCC=C1N(Cc1ccco1)C(=O)[C@H](CC(=O)NCc1cccs1)C2 | nt | nt | -7.0 | 13.8 | nt | nt
CN(C)c1ccc(NC(=O)CSc2nnc(-c3ccco3)c(-c3ccco3)n2)cc1 | nt | -13.1 | -12.0 | -5.4 | 2.2 | 2.3
CCCNC(=O)OC1CC2CC1[C@H]1CCCCN1C2=O (some centres undefined) | nt | nt | -12.6 | 6.7 | nt | nt
COCCNC(=O)/C(C#N)=C/c1cccc(NC(=O)c2ccccc2Cl)c1 | -4.5 | 10.1 | 1.4 | 5.1 | -6.0 | 1.2
COc1ccc(C(=O)Nc2ccc(-c3ccc(C)o3)cc2)cc1S(=O)(=O)N1CCOCC1 | -1.6 | 18.5 | 7.4 | 22.3* | -7.1 | 12.6
COc1ccc(C(C)(O)c2nc(-c3ccncc3)cs2)cc1 (centres undefined) | nt | nt | -3.1 | 3.7 | nt | nt
COc1ccc2c(c1)C(=NNC(=O)c1ccccn1)c1cc(OC)ccc1-2 | -2.1 | 42.5* | -2.1 | 0.3 | 5.5 | 0.3
COc1ccc2cc(CN(CCc3ccccc3)Cc3nnnn3Cc3ccco3)c(=O)[nH]c2c1 | 3.1 | -7.5 | 1.0 | 22.1* | -5.8 | 5.1
CCc1nc2ccc(C(=O)Nc3ccc(C(=O)N(C)C)cc3)cn2c1N(C)CCCc1ccccc1 | nt | nt | 3.5 | 4.8 | nt | nt
CC(CN1CCCCC1)NC(=O)c1scnc1-c1ccccc1 (centres undefined) | nt | nt | -3.6 | -5.3 | nt | nt
O=C(Cn1cc(COc2ccccc2C(F)(F)F)nn1)c1ccc(O)cc1 | nt | 5.2 | 1.4 | -0.2 | -2.9 | nt
CCOC(=O)N1CCC(NC(=S)Nc2ccc3nc(N4CCN(CC)CC4)cc(C)c3c2)CC1 | 0.5 | 50.2* | 0.8 | 10.9 | -5.2 | 2.3
O=C(C[C@H]1CC[C@H](NC(=O)C2CCOCC2)[C@@H](CO)O1)NCc1ccncc1 | nt | nt | 5.4 | -6.5 | nt | nt
Oc1ccc(/C=N/NC(=S)Nc2cccnc2)c(O)c1O | nt | 67.3* | 7.6 | -17.7 | -13.0 | nt
SMILES | TLR4-MyD88 BLA | B2AR ag | NOD2-RIPK2 inh | ABHD5-PLIN5 inh | TLR9-MyD88 block | NTR1 agonist
Cc1cccc(CC(C)NC(=O)c2cc(COc3ccc(C)c(C)c3)on2)n1 (centres undefined) | nt | 6.0 | 7.5 | -5.4 | 0.2 | 0.8
C[C@]12CC[C@@H]3c4ccc(O)cc4CC[C@H]3[C@@H]1CC[C@@H]2OC(=O)CCC1CCCC1 | nt | 4.4 | 1.5 | 1.0 | 3.3 | 27.2
Cc1ccc(Nc2cc(C)nn2-c2nc(C)cc(C)n2)cc1 | -7.2 | -3.4 | 1.9 | 6.6 | -1.3 | 6.4
CC(C)(C)C1CCc2c(C(=O)N/N=C/c3cccs3)csc2C1 (centres undefined) | 0.9 | 94.3* | -0.7 | -11.8 | -2.5 | 4.5
CCCCN1C(=O)C(CC(=O)NCC2CCCCC2)CC(C(=O)N2CCCCCC2)=C1C (centres undefined) | nt | nt | -6.0 | 1.0 | nt | nt
CC(C)(C)C1CCc2c(C(=O)NNC(=O)/C=C/C(=O)O)csc2C1 (centres undefined) | -8.6 | 47.8* | 5.1 | -3.3 | -3.4 | 0.2
O=C(/C=C/c1ccncc1)c1ccc(NC(=O)c2ccccc2F)cc1 | 9.3 | 51.0* | 64.4* | 95.0* | 24.6* | nt
CCOc1cccc2sc(N(CCCN(C)C)C(=O)c3ccc(S(=O)(=O)N(CC)Cc4ccccc4)cc3)nc12 | nt | 24.7 | 6.5 | 22.6* | -5.7 | 52.2*
O=C(Nc1ccc(Br)cc1)C1CC(c2c(F)cccc2Cl)=NO1 (centres undefined) | nt | -1.4 | 9.3 | -4.3 | -4.0 | 1.7
Cc1ccc(C(CCN(Cc2ccccc2)C(=O)c2ccco2)c2ccco2)cc1 (centres undefined) | -11.7 | 18.2 | -19.3 | 28.9* | -8.9 | 2.0
O=C(Nc1ccc(N2CCCC2)cc1)c1cccc(-c2cc3ccccc3oc2=O)c1 | 4.1 | 57.3* | -5.4 | 5.5 | 9.6 | 2.8
Clc1ccccc1OCc1nnc(-c2ccccc2Br)o1 | -3.3 | -8.9 | -3.8 | -3.4 | -1.5 | 1.3
COc1cccc(C2C=C(c3ccc(OC)cc3OC)Nc3nnnn32)c1 (centres undefined) | 8.1 | -7.2 | 30.8* | -1.0 | 46.1* | -0.3
CC(C)CN1CCC1(C)C(=O)Nc1cccc(C#N)c1 (centres undefined) | nt | nt | -0.4 | -2.3 | nt | nt
CCCC(=O)N1CCC1(C)C(=O)NS(=O)(=O)c1ccccc1 (centres undefined) | nt | nt | 2.0 | -7.0 | nt | nt
CC(=O)Nc1cc(-c2ccccc2)cn2c(-c3cccc(C(C)=O)c3)cnc12 | nt | nt | -3.2 | 9.2 | nt | nt
CCN(C(=O)CN1C(=O)S/C(=C\c2ccc(F)cc2)C1=O)C1CCS(=O)(=O)C1 (centres undefined) | nt | 23.7 | -3.8 | 22.6* | -13.0 | -0.5
CC1(C(=O)NC2CCN(Cc3ccccc3)CC2)CCN1Cc1ccc2ccccc2c1 (centres undefined) | nt | nt | -6.1 | 6.2 | nt | nt
CC(C)NC(=O)C1(C)CN(S(C)(=O)=O)CC(=O)N1CCc1ccccc1 (centres undefined) | nt | nt | 0.8 | -3.4 | nt | nt
COC(=O)c1ccccc1COc1cccn2c(N(C)Cc3cccs3)c(C)nc12 | nt | nt | 9.0 | 9.6 | nt | nt
CCOc1ccccc1N=C1SC(CC(=O)Nc2ccc(OC)cc2OC)C(=O)N1CCC1=CCCCC1 (centres undefined) | -4.0 | 67.0* | -8.2 | -10.3 | -1.7 | 2.5
CCCS(=O)(=O)c1nnnn1-c1cccc(OC)c1 | 22.3 | 23.4 | 16.9 | 42.8* | 10.7 | nt
COc1cccc(CNc2nc3cc(-c4cccc(C(=O)NCCO)c4)sc3c(=O)n2C)c1 | nt | nt | -0.6 | 0.8 | nt | nt
COc1ccccc1C=Cc1ccnc2ccccc12 | nt | -6.9 | 9.5 | 3.7 | -3.2 | nt
COc1ccc(C(=O)/C=C/C(=O)N(CC(=O)NC2CCCCC2)Cc2ccc(F)cc2)c(O)c1 | 5.0 | 123.3* | 12.3 | 17.7 | -14.6 | nt
COC(CNC(=O)c1ccc2c3c(onc13)-c1ccccc1C2=O)OC | nt | 48.3* | -8.1 | -9.0 | -0.1 | -1.1
